In PubChem BioAssay (NCI):
This is part of a sample that, as a whole, favours compounds with a hit. Of some 83,000 tested, about 20% had one in any assay.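 Single-concentration screen, 48 h exposure, 96-well plates. Endpoint: percent growth. Below 10 = active.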 Unmarked numbers belong to inactive results. Calls of active or inactive are those of the source.

These molecules were tested on NCI-H460 lung (assay: NCI-60 one-dose screen, 48 h (100 = growth as untreated, 0 = no growth, -100 = all killed)). Details: 10 µM unless noted.

Row | SMILES | growth
1 | COc1cc(/C=C/C(=O)c2ccc(Cl)cc2)ccc1Oc1nc(NCCO)nc(N2CCOCC2)n1 | 106%
2 | O=C(Oc1ccc2ccc(=O)oc2c1)c1ccc(Cl)cc1 | 103%
3 | COc1cc(/C=C/C(=O)c2ccccc2)ccc1Oc1nc(NCCO)nc(N2CCOCC2)n1 | 110%

These molecules were tested on HOP-92 NSCLC in the same assay as above. Details: 10 µM unless noted.

Row | SMILES | growth
4 | Clc1ccc2oc3c(NCCCN4CCOCC4)c4ccccc4nc3c2c1 | 33%
5 | CN(C)c1ccc(/C=C2\Cc3c(F)ccc(Br)c3C2=O)cc1 | 91.5%
6 | O=C(N/N=C/c1ccc([N+](=O)[O-])s1)c1[nH]c2ccc(Br)cc2c1-c1ccccc1 | -7.35% (active)
7 | CC(O)C(NC(=O)C1CCCN1C(=O)CNC(=O)C1CC(=O)NCC(=O)NC(Cc2c[nH]c3ccccc23)C(=O)NC(Cc2ccc(O)cc2)C(=O)NCC(=O)NC(CO)C(=O)NC(CCC(N)=O)C(=O)NC(Cc2c[nH]c3ccccc23)C(=O)N1)C(=O)NCC(=O)NC(CCC(N)=O)C(=O)NC(CCCNC(=N)N)C(=O)NC(CC(=O)O)C(=O)O (stereo unspecified) | 94%
8 | O=C(CN1CCOCC1)NNc1ncnc2ccccc12 | 51.5%
9 | N#Cc1c(-c2ccc(Cl)cc2)nc(SCc2ccccc2)nc1N1CCNCC1 | 21.8%
10 | Cn1cc(-c2cc(N)n3nc(-c4cn(C)c5ccc(F)cc45)cc3n2)c2cc(F)ccc21 | 75.7%
11 | CS(=O)(=O)c1ccc(-c2nc3ccccn3c2/C=N/Nc2nc(-c3ccc(Cl)cc3)cs2)cc1 | 96.4%
12 | O=c1/c(=C\c2ccc(-c3ccccc3)o2)sc2nc(-c3ccccc3)nn12 | 90%
13 | Cc1nc(-c2cc3ccccc3oc2=O)ccc1C(=O)/C=C/c1ccccn1 | 80.3%
14 | Nc1c(C(=O)Nc2ccc(C(F)(F)F)cc2)sc2nc(-c3cnccn3)cc(-c3cccs3)c12 | -27.4% (active)
15 | O=C1Nc2cc(Cl)ccc2/C1=C\c1ccc(OCc2ccc(Br)cc2F)cc1 | -58.5% (active)
16 | C=CCSc1ccc2c(c1)C(N1CCNCC1)=Nc1ccccc1O2 | 34.2% [8.25 µM]
17 | COc1ccc(NC2=CC(=O)C(C)=C(C)C2=O)cc1 | 172%
18 | CS(=O)(=O)c1ccc(-c2nc3ccccn3c2-c2nc3ccc([N+](=O)[O-])cc3[nH]2)cc1 | 93.7%
19 | CCOC(=O)c1c(Nc2ccccc2)nn2c(-c3ccco3)c(C#N)cnc12 | 68%
20 | COc1ccc(NC(=O)c2sc3nc(-c4cnccn4)cc(-c4cccs4)c3c2N)cc1 | 57.7%
21 | CC(=O)c1ccc(Nc2nc(SC(C)C)nc(-c3ccccc3)c2C#N)cc1 | 70.2%
22 | COc1ccc(N/N=C/c2c(-c3ccc(S(C)(=O)=O)cc3)nc3ccccn23)cc1 | 23%

Row | SMILES | growth
23 | O=C1C2=C(C(=O)c3c(O)cccc31)C(c1ccco1)c1sc(=O)[nH]c1S2 (stereo unspecified) | 69.5%
24 | COc1ccc(/C=C2\SC(=Nc3cc(C)on3)NC2=O)cc1 | 94.4%
25 | COc1ccc(-c2nc3ccc(-c4nnc(SCC(=O)Nc5ccc(C(=O)/C=C/c6ccccc6)cc5)o4)cc3[nH]2)cc1OC | 98.4%
26 | O=C(CSc1nnc(-c2ccc3nc(-c4ccc(Cl)cc4)[nH]c3c2)o1)Nc1ccc(C(=O)/C=C/c2ccc(Cl)cc2)cc1 | 94.2%
27 | OC1CCN(CCCOc2c3ccccc3nc3c2oc2ccccc23)CC1 | -11.8% (active)
28 | Nc1cc(-c2c[nH]c3ccccc23)nc2cc(-c3c[nH]c4ccccc34)nn12 | 72.5%
29 | N[C@@H](Cc1cn(-c2c3ccccc3nc3ccccc23)nn1)C(=O)O | 108%
30 | CCN1CCN(S(=O)(=O)c2oc(-c3ccc(Cl)cc3)nc2C#N)CC1 | 36.7%
31 | OC1CCc2c(-c3ccc4ncnc(N5CCc6cc(F)c(Cl)cc65)c4c3)cncc21 (stereo unspecified) | 23.1%
32 | O=C(N/N=C/c1ccc([N+](=O)[O-])o1)c1[nH]c2ccc(Br)cc2c1-c1ccccc1 | -4.17% (active)
33 | N#Cc1ccc(C(=O)CSc2nc(Nc3ccc(S(N)(=O)=O)cc3)c3ccccc3n2)cc1 | 111%
34 | COc1cc(/C=C/C(=O)c2cc(OC)c(OC)c(OC)c2)ccc1Oc1nc(NCCO)nc(N2CCOCC2)n1 | 13.5%
35 | NC(=O)c1c(NC(=O)c2ccc(C3CCCCC3)cc2)sc2c1CCC(=O)C2 | -15.4% (active)
36 | COc1cc2nc(-c3ccc(C(F)(F)F)cc3)cc(OCCCNCC3CCCO3)c2cc1OC (stereo unspecified) | 26.3%
37 | Nc1c(C(=O)c2ccc(Br)cc2)oc2nc(-c3cnccn3)cc(-c3cccs3)c12 | 90.8%
38 | Cc1sc2c(c1C)c(=O)nc1c(-c3nc(-c4ccc(F)cc4)no3)n[nH]n12 | 91.2%
39 | COc1cc(/C=C/C(=O)c2ccc(Cl)cc2)ccc1Oc1nc(NCCO)nc(N2CCOCC2)n1 | 102%
40 | O=C(Oc1ccc2ccc(=O)oc2c1)c1ccc(Cl)cc1 | 95.2%
41 | COc1cc(/C=C/C(=O)c2ccccc2)ccc1Oc1nc(NCCO)nc(N2CCOCC2)n1 | 90.9%
